Lassa entry inh – blocks Lassa virus binding to or entry into cells; Lassa virus pseudotype entry inhibition, cell reporter; Potency, µM (doses to about 37.9 µM), for inactives: at the top dose activity change, negative = inhibition, hits mostly inhibitors; hit rate 1.2% among 300,000; AID 540256; calls by dose curve; tested in HEK293 cells; note: potency is the fitted concentration of half-maximal effect; % is set by controls: 0 for no effect and ±100 for the full control effect; nearly all actives have a fitted effect of over 50% in size
Shiga toxin inh – blocks Shiga toxin action in Vero cells; inhibition, % at 38.7 µM; Vero cells, Shiga toxin protein synthesis inhibition reporter; hit rate 9.2% among 290,000; in the data active = inhibition mostly above about 28%, no sharp cut-off; inactive = mostly below about 43%; note: 0% is about no effect
HCV inh – inhibitors of hepatitis C virus infection. Potency, µM (titrated, usually from 41.8 µM), for the others: top-dose activity change, negative = inhibition, actives largely listed as inhibitors. Huh7.5.1 HCVcc-Cre infection, luciferase reporter, 44 h. hit rate 3.4% among 340,000; active = well fitted inhibition curve with a large enough effect; inconclusive = small, poorly fitted or top-dose-only effect, or another doubt; inactive = no such curve, though single readings can be large or run the other way; note: potency is the fitted concentration of half-maximal effect; % is set by controls: 0 for no effect and ±100 for the full control effect
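Antiviral activity was scored by luciferase reporter output from cells infected with HCVcc-Cre (~0.5 moi) in presence of compound, 44 h infection period, cells seeded 1,000/well 4 h prior.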
Marburg entry inh – blocks Marburg virus binding to or entry into cells | Marburg virus pseudotyped entry inhibition, cell reporter | Potency, µM (highest dose often 37.8 µM), inactives show top-dose activity change, negative = inhibition, actives largely listed as inhibitors | hit rate 1.8% among 300,000; calls by dose curve; tested in HEK293 cells; note: potency is the fitted concentration of half-maximal effect; % is set by controls: 0 for no effect and ±100 for the full control effect
CHX counter – affects cycloheximide protein synthesis inhibition readout, counter-screen. cell reporter, cycloheximide protein synthesis inhibition counterscreen. hit rate 12% among 300,000. max response, %; in the data active = max response mostly above about 13%, no sharp cut-off; inactive = mostly below about 14%; note: read at 38.3 µM for the half of the compounds with a filed dose; 0% is about no effect
FMDV inh – blocks foot and mouth disease virus; Potency, µM (doses to about 57.9 µM), without a hit: top-dose activity change, negative = inhibition, usual class: inhibitors; FMDV antiviral cell-based qHTS; hit rate 1.2% among 410,000; calls by dose curve; tested in HEK293T cells; note: read-out not given here; potency is the fitted concentration of half-maximal effect; % is set by controls: 0 for no effect and ±100 for the full control effect; nearly all actives have a fitted effect of over 45% in size
Numbers without * were called inactive; ? = inconclusive; / = no result given; + = active, no number; [ ] = remark or other dose. Only some compounds are listed: those with a hit (about 13% of all), similar ones and a draw of the others.

SMILES | Lassa entry inh | Shiga toxin inh | HCV inh | Marburg entry inh | CHX counter | FMDV inh
Cc1ccc(Sc2c(O)c3ccccc3n(C)c2=O)cc1 | -0.9% | -6.5 | -15.6% | ? | -3.0 | -12.5%
Cc1cccc(NCCC(=O)c2ccc(Br)cc2)c1 | 5.4% | 41.8 | -7.0% | 12.2% | 24.4* | /
CN1CC[C@@]2(C)c3cc(O)ccc3N(C)C12 (some centres not stated) | 8.2µM* | / | / | 7.94µM* | / | /
COC(=O)c1ccc(OCc2nc(N)nc(N3CCOCC3)n2)cc1 | 4.3% | 24.4 | 9.4% | -1.9%[46.1 µM] | -6.0 | 3.9%
Cc1ccc(C(=O)O/N=C(\N)c2ccccn2)c(C)c1 | 0.794µM* | -21.5 | ? | 0.631µM* | -7.3 | 0.891µM*
O=C(C#Cc1ccccc1)c1ccco1 | 11.2µM* | -14.7 | ? | ? | -7.0 | 8.91µM*
COc1cc(/C=C2\CCC/C(=C\c3ccc(O)c(OC)c3)C2=O)ccc1O | ? | 76.3* | 12.6µM* | ? | 42.2* | ?
COc1ccc2nc(N3CCCCC3)c(C#N)cc2c1 | -17.8% | 124.0* | -28.7% | -15.4% | 64.1* | 25.4%
CC1CCN(S(=O)(=O)c2ccc(C(C)C)cc2)CC1 | ? | -2.2 | -8.6% | ? | -2.1 | -3.1%
COc1ccc(N2CCN(S(=O)(=O)c3ccc(-n4cnnn4)c(C)c3)CC2)cc1 | 2.3% | -10.1 | 10.7% | 14.1% | -1.5 | -25.0%
COc1ccccc1C(=O)NCCC(=O)Nc1ccc(S(=O)(=O)N2C(C)CCCC2C)cc1 (configuration not stated) | / | / | 10µM* | / | / | -19.4%
COc1cccc(N2C(=O)NC(=O)/C(=C/c3ccc4c(c3)Cc3ccccc3-4)C2=O)c1 | 17.5% | 40.2 | 13.0% | -15.3% | 19.2* | 7.7%
O=C(Cc1ccccc1)N/N=C/c1ccccc1OCc1ccc(Cl)cc1 | -24.5% | -5.3 | ? | 23.6% | 8.6 | 7.7%
O=C(NCCSc1ccccn1)c1ccc(Cl)cc1Cl | -13.5% | -4.1 | 0.5% | ? | -2.3 | 35.9%
CCOc1ccc(NC(=O)COC(=O)c2cc([N+](=O)[O-])ccc2N2CCOCC2)cc1 | -8.8% | / | ? | ? | / | -23.6%
C=CCNC(=O)c1ccc(N(Cc2ccc(Cl)cc2)S(C)(=O)=O)cc1 | / | / | 4.8% | / | -1.0 | -8.6%
Cc1cccc(N(C)C(=O)c2cc3cc4ccc(C)cc4nc3o2)c1 | ? | + | -5.4% | ? | 38.6* | 35.1%
Cn1c(=O)c(/C=C/c2ccccc2)nc2ccccc21 | -16.4% | 73.5* | 6.4% | ? | 34.2* | -9.9%
O=C(NCc1cccs1)c1ccccc1C(=O)NCc1cccs1 | -6.4% | -7.1 | 15.6% | 1.9% | -1.5 | 3.4%
CCOC(=O)C(NC(=O)Nc1cccc(C)n1)(OCC(F)(F)F)C(F)(F)F (configuration not stated) | 3.0% | 3.5 | 25.6% | 6.2% | -1.1 | 0.5%
CC1(c2nnc(-c3ccccc3)o2)CC(c2cccc(Cl)c2)=NO1 (configuration not stated) | / | -8.3 | ? | / | -1.3 | 0.0%
O=C(CSc1ccc(Cl)cc1)NCc1ccco1 | / | 33.7 | 10.6% | / | 31.7* | 34.9%
O=C(OCc1nnc(-c2ccccc2)o1)c1ccc(Br)o1 | 5.2% | / | 3.6% | -18.8%[46.1 µM] | / | -12.5%
CCOCCCNc1ncnc2c1[nH]c1ccccc12 | ? | -1.8 | ? | ? | 12.5* | ?
COc1ccc(C2CC(c3cccc(OC)c3OC)n3nnnc3N2)cc1 (configuration not stated) | -1.8% | 7.9 | 2.6% | 1.8% | -1.8 | 17.5%
SMILES | Lassa entry inh | Shiga toxin inh | HCV inh | Marburg entry inh | CHX counter | FMDV inh
COc1ccccc1CCC(=O)OCC(=O)c1c(N)n(CC(C)C)c(=O)n(C)c1=O | -26.9% | / | -14.2% | -10.1% | / | ?
CCC(=O)Nc1ccc2c(c1)ncn2-c1ccccc1OC | 11.3% | 23.6 | 8.0% | ? | 7.2 | 5.3%
COc1cccc(C2Cc3ccccc3C(=O)O2)c1 (configuration not stated) | 0.4% | 27.3 | 17.5% | 6.2% | 21.3 | 25.4%
Cc1ccccc1NC(=O)/C(C#N)=C\c1ccsc1 | 7.1% | 55.5 | ? | ? | 27.6* | 35.6%
COc1ccccc1CN(C)CC(=O)Nc1ccccc1-c1ccccc1 | 10.8% | 2.0 | ? | ? | 14.8* | ?
COc1ccc(CCC(=O)Nc2cc(Cl)ccc2OC)cc1 | ? | -12.8 | ? | -21.7% | -2.4 | /
C/C(=N\NC(=O)c1cccc(O)c1)c1ccc(NC(=O)Cc2ccccc2)cc1 | 9.0% | 69.3* | -27.0% | ? | 34.0* | 3.5%
COc1ccc(N2CC(NC(=O)C(c3ccccc3)c3ccccc3)CC2=O)cc1OC (configuration not stated) | -18.9%[46.1 µM] | / | / | / | / | -19.6%
Cn1c(=O)c2[nH]c(C=Cc3ccc4c(c3)OCO4)nc2n(C)c1=O | 14.0% | / | 14.8% | 1.4% | / | -6.6%
COCCCNC(=O)c1cnn(-c2ncc3c(n2)-c2ccccc2CCC3)c1C | / | / | / | / | / | 40.0%
CC(=O)c1c(C)[nH]c(C(=O)N2CCN(c3cc(Cl)ccc3C)CC2)c1C | 6.51µM* | -13.3 | ? | 7.3µM* | -3.9 | ?
O=C(/C=C/c1ccco1)Nc1ccc2c(c1)OCO2 | ? | 113.3* | -7.7% | ? | 38.3* | 5.4%
O=C(Nc1ccc2c(c1)OCO2)c1ccc(Cl)nc1 | -1.2% | 64.7 | 18.1% | 19.5% | 17.2 | 17.3%
O=C(c1cc2ccccc2o1)N1CCC(N2CCC(C(=O)N3CCCC3)CC2)CC1 | 3.7% | 2.4 | -24.7% | -13.8%[46.1 µM] | 11.6 | 15.3%
CCSc1nnc2c(n1)OC(C)(C)Nc1ccccc1-2 | ? | 65.1* | 24.2% | 11.8% | 33.8* | /
Nc1c(C(=O)C2CC2)sc2nc3c(cc12)CCC3 | / | 65.7* | -12.1% | / | 42.7* | 49.2%
NC(=O)c1c(NC(=O)c2ccco2)sc2c1CCC2 | ? | 43.5* | -21.2% | ? | 22.3* | /
C#CCn1cc(Cl)cc(C(=O)Nc2ccccc2)c1=O | / | 2.5 | ? | / | 17.3* | 14.6%
CN(Cc1ccccc1)C(=O)COC(=O)c1ccc(Cl)cc1N | 1.5% | 46.5 | 5.9% | ? | 28.7* | -2.6%
COc1ccc(-c2ccc3c(N)c(C(=O)Nc4cccc(C)c4)sc3n2)cc1 | 18.9%[46.1 µM] | 17.0 | / | 22.3%[46.1 µM] | 43.3* | 24.1%
COc1ccccc1C(=O)NNC(=O)C1CC=CCC1 (configuration not stated) | 9.7%[46.1 µM] | 34.1 | 19.3% | ? | 25.1* | 28.8%
O=C(Nc1cccc([N+](=O)[O-])c1)N1CCCc2ccccc21 | 9.5%[46.1 µM] | 74.4* | 3.2% | -0.3%[46.1 µM] | 48.3* | -16.6%
CCCN1C(=O)S/C(=C\c2ccc(N3CCOCC3)cc2C)C1=O | / | 63.7* | / | 4.9% | 33.9* | /
CCOc1cc(C(=O)Nc2cc(F)ccc2C)ccc1OCC(=O)N1CCOCC1 | / | / | ? | / | / | -4.5%
CCNC1CCC(Nc2ccnc3cc(Cl)ccc23)CC1 (configuration not stated) | ? | / | 12.6µM* | ? | / | -22.0%
Cc1cc(NC(=O)CSc2nnc(-c3ccc4c(c3)OCCO4)o2)no1 | ? | 120.6* | 12.6% | ? | 21.9* | 5.1%
Cc1ccc(NC(=O)CCN2C(=O)C3C4CCC(C4)C3C2=O)cc1Cl (configuration not stated) | 2.2% | 21.0 | 2.5% | 12.7% | 25.2* | 2.8%
CC(=O)c1ccc(NC(=S)NCc2ccco2)cc1 | / | 58.1* | -0.3% | / | 35.9* | 43.0%
O=C(O)c1cccc(-c2ccc(/C=N/NC(=O)C3COc4ccccc4O3)o2)c1 (configuration not stated) | -9.0% | + | 9.7% | 4.3%[46.1 µM] | 56.5* | 31.1%
O=C(Nc1cccc2nsnc12)c1cccs1 | ? | 99.3* | ? | 28.5% | 35.2* | 0.0%

Assay outcomes: PubChem, National Center for Advancing Translational Sciences (NCATS)
